Reference: PubChem BioAssay (Tox21)
Inconclusive results are not listed. Active and inactive are the calls of the source. Unless noted, calls come from the whole dose curve; as a rule, active = well fitted curve in the direction sought with a large enough effect in the repeat runs; inconclusive = weak or mixed curves; inactive = flat fitted curve, though single readings scatter.

How the values were obtained:
[1] = qHTS assay to test for compound auto fluorescence at 535 nm (green) in HEK293 cells (AID 720680)
[2] = qHTS assay to test for compound auto fluorescence at 460 nm (blue) in HEK293 cell free culture (AID 720681)
How it was run: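 Test compounds were pinned into cell-free culture medium (DMEM with 10% FBS) and fluorescence was read directly at Ex/Em 405/460 nm. Signals were expressed as fluorescence equivalents of triamterene, with DMSO vehicle as control.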

[3] = qHTS assay to test for compound auto fluorescence at 535 nm (green) in HEK293 cell free culture (AID 720682)
How it was run: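 Intrinsic compound fluorescence is measured in culture medium containing 10% FBS, with excitation at 485 nm and detection at 535 nm, referenced to fluorescein.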

[4] = qHTS assay to test for compound auto fluorescence at 590 nm (red) in HEK293 cell free culture (AID 720683)
How it was run: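 Tox21 10K library compounds were pinned into cell-free DMEM with 10% FBS and fluorescence was read at excitation 540 nm. Activity is expressed as Rose Bengal sodium equivalency.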

[5] = qHTS assay to test for compound auto fluorescence at 590 nm (red) in HepG2 cell free culture (AID 720684)
How it was run: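 Measured in medium alone (MEM containing 10% FBS) following pintool addition of compound; emission at 590 nm with 540 nm excitation, referenced to Rose Bengal sodium.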

[6] = qHTS assay to test for compound auto fluorescence at 460 nm (blue) in HepG2 cell free culture (AID 720685)
How it was run: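 Compound (23 nL) or DMSO pinned into cell-free MEM with 10% FBS; blue fluorescence read at 405/460 nm excitation/emission, expressed as auto-fluorescence equivalency to triamterene.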

[7] = qHTS assay to test for compound auto fluorescence at 535 nm (green) in HepG2 cell free culture (AID 720686)
[8] = qHTS assay to test for compound auto fluorescence at 460 nm (blue) in HepG2 cells (AID 720687)
How it was run: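 Cells (2,000/well in MEM with 10% FBS) attached overnight at 37 C, then were exposed to compound or DMSO for 1 hr at 37 C, 5% CO2. Fluorescence read at Ex/Em 405/460 nm, expressed as triamterene-equivalent signal.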

[9] = target: Glucocorticoid receptor (Homo sapiens) (UniProt P04150); assay: qHTS assay to identify small molecule agonists of the glucocorticoid receptor (GR) signaling pathway (AID 720691; active = well fitted activation curve with a large enough effect in the signal ratio in the repeat runs, not every such curve was filed as active; the % refers to the signal ratio)
Sequence of Glucocorticoid receptor (Homo sapiens) (P04150 whole entry, looked up): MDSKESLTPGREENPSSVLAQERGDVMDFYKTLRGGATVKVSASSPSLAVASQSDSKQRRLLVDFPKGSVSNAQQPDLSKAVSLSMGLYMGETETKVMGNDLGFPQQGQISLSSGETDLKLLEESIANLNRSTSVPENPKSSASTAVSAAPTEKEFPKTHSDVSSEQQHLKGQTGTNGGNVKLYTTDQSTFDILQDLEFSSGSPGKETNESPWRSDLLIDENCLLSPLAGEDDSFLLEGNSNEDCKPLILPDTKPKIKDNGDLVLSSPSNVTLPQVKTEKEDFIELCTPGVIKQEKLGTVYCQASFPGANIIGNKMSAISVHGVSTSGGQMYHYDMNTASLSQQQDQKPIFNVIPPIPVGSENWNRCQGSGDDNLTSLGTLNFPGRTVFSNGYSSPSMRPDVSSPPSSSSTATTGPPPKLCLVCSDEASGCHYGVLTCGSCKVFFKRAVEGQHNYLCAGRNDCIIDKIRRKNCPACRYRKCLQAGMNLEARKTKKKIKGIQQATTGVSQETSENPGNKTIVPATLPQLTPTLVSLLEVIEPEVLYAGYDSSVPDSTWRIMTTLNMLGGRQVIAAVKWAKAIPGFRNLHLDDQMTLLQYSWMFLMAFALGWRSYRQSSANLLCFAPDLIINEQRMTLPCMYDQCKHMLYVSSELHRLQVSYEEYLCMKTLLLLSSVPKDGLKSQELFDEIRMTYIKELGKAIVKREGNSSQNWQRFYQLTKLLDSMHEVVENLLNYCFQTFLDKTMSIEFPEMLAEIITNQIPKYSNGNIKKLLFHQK
How it was run: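 Agonist mode in a HeLa line carrying a GRE-controlled beta-lactamase reporter. Compounds act for 18 h at 37 C before a 2 h room-temperature FRET substrate step and fluorescence reading.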

[10] = target: Glucocorticoid receptor (Homo sapiens) (UniProt P04150); assay: qHTS assay to identify small molecule antagonists of the glucocorticoid receptor (GR) signaling pathway (AID 720692; active = well fitted inhibition curve with a large enough effect in the signal ratio in the repeat runs, not every such curve was filed as active; the % refers to the signal ratio)
How it was run: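 Cells plated, rested 4 h at 37 C/5% CO2; compounds in DMSO pin-transferred; dexamethasone added to 5 nM final; 18 h at 37 C; B/G FRET substrate added, 2 h room temperature; fluorescence measured.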
% is set by controls: 0 for no effect and ±100 for the full control effect.

CCCCCCCCCCCCCCCCCC(=O)OCCCCCCCCCCCCCC(C)C
inactive: outcome [1] | Potency [2] | outcome [3] | outcome [4] | outcome [5] | Potency [6] | outcome [7] | Potency [8] | Potency [9] | Potency [10]

O=C1OC(=O)c2cc([N+](=O)[O-])ccc21
inactive: outcome [1] | Potency [2] | outcome [3] | outcome [4] | outcome [5] | Potency [6] | outcome [7] | Potency [9] | Potency [10]

CC(=O)O[C@H](CC(=O)[O-])C[N+](C)(C)C
inactive: outcome [1] | Potency [2] | outcome [3] | outcome [4] | outcome [5] | Potency [6] | outcome [7] | Potency [8] | Potency [9] | Potency [10]

Cc1nc(-c2ccc(OCC(C)C)c(C#N)c2)sc1C(=O)O
inactive: outcome [1] | Potency [2] | outcome [3] | outcome [4] | outcome [5] | Potency [6] | outcome [7] | Potency [9]

CN(C)CCn1nnnc1SCC1=C(C(=O)O)N2C(=O)[C@@H](NC(=O)Cc3csc(N)n3)[C@H]2SC1
inactive: fluorescence, % of fluorescein [1] 0.129% [at 18.6 µM] | fluorescence, % of fluorescent control [2] 0.443% [at 18.6 µM] | activity change [3] 0.0595% [at 18.6 µM] | fluorescence, % of fluorescent control [4] 0.0008% [at 18.6 µM] | fluorescence, % of Rose Bengal [5] 0.544% [at 18.6 µM] | fluorescence, % of fluorescent control [6] 0.31% [at 18.6 µM] | fluorescence, % of fluorescein control [7] 0.0098% [at 18.6 µM] | fluorescence, % of fluorescent control [8] 0.222% [at 18.6 µM] | Potency [9] | Potency [10]

C=C(C)C1CC=C(C)C(O)C1 (stereo unspecified)
inactive: outcome [1] | Potency [2] | outcome [3] | outcome [4] | outcome [5] | Potency [6] | outcome [7] | Potency [9]

CC(=O)N[C@@H](CCC(N)=O)C(=O)O
inactive: outcome [1] | Potency [2] | outcome [3] | outcome [4] | outcome [5] | Potency [6] | outcome [7] | Potency [8] | Potency [9] | Potency [10]

CCCCCCCCCCCl
inactive: outcome [1] | Potency [2] | outcome [3] | outcome [4] | outcome [5] | Potency [6] | outcome [7] | Potency [9]

CCCC(C)CO (stereo unspecified)
inactive: outcome [1] | Potency [2] | outcome [3] | outcome [4] | outcome [5] | Potency [6] | outcome [7] | Potency [8] | Potency [9] | Potency [10]

C=C[Si](OC)(OC)OC
inactive: outcome [1] | Potency [2] | outcome [3] | outcome [4] | outcome [5] | Potency [6] | outcome [7] | Potency [8] | Potency [9] | Potency [10]

[O-][N+](=Nc1ccccc1)c1ccccc1
inactive: outcome [1] | Potency [2] | outcome [3] | outcome [4] | outcome [5] | Potency [6] | outcome [7] | Potency [8] | Potency [9] | Potency [10]

FC(F)(F)C(F)(F)C(F)(F)C(F)(F)C(F)(F)C(F)(F)C(F)(F)C(F)(F)C(F)(F)C(F)(F)F
inactive: fluorescence, % of fluorescein [1] 0.0789% [at 9.17 µM] | fluorescence, % of fluorescent control [2] -0.0458% [at 9.17 µM] | activity change [3] 0.0023% [at 9.17 µM] | fluorescence, % of fluorescent control [4] -0.0476% [at 9.17 µM] | fluorescence, % of Rose Bengal [5] -0.199% [at 9.17 µM] | fluorescence, % of fluorescent control [6] -0.151% [at 9.17 µM] | fluorescence, % of fluorescein control [7] 0.0369% [at 9.17 µM] | fluorescence, % of fluorescent control [8] 0.105% [at 9.17 µM] | activation [9] -0.303% [at 6.9 µM] | activity change, negative = inhibition [10] -11.7% [at 7.04 µM]

O=C(O)CCNC(=O)c1ccc(N=Nc2ccc(O)c(C(=O)O)c2)cc1
inactive: outcome [1] | Potency [2] | outcome [3] | outcome [4] | outcome [5] | Potency [6] | outcome [7] | Potency [9] | Potency [10]

CC(C)(O)c1ccccc1
inactive: outcome [1] | Potency [2] | outcome [3] | outcome [4] | outcome [5] | Potency [6] | outcome [7] | Potency [8] | Potency [9] | Potency [10]

COc1nc(C)nc(N)n1
inactive: outcome [1] | Potency [2] | outcome [3] | outcome [4] | outcome [5] | Potency [6] | outcome [7] | Potency [8] | Potency [9] | Potency [10]

CC(C)c1ccc2oc3nc(N)c(C(=O)O)cc3c(=O)c2c1
inactive: outcome [1] | Potency [2] | outcome [3] | outcome [4] | outcome [5] | Potency [6] | outcome [7] | Potency [8] | Potency [9] | Potency [10]

CCCCNc1ccccc1
inactive: outcome [1] | Potency [2] | outcome [3] | outcome [4] | outcome [5] | Potency [6] | outcome [7] | Potency [8] | Potency [9] | Potency [10]

NCCN1CCNC1=O
inactive: outcome [1] | Potency [2] | outcome [3] | outcome [4] | outcome [5] | Potency [6] | outcome [7] | Potency [8] | Potency [9] | Potency [10]

O=C(O)c1ccc[n+]([O-])c1
inactive: outcome [1] | Potency [2] | outcome [3] | outcome [4] | outcome [5] | Potency [6] | outcome [7] | Potency [9] | Potency [10]

C=CCOc1nc(OCC=C)nc(OCC=C)n1
inactive: outcome [1] | Potency [2] | outcome [3] | outcome [4] | outcome [5] | Potency [6] | outcome [7] | Potency [8] | Potency [9] | Potency [10]

CCC(C(=O)NC(N)=O)c1ccccc1 (stereo unspecified)
inactive: outcome [1] | Potency [2] | outcome [3] | outcome [4] | outcome [5] | Potency [6] | outcome [7] | Potency [8] | Potency [9] | Potency [10]

O=C(O)c1ccccc1-c1ccc(C(F)(F)F)cc1
inactive: outcome [1] | Potency [2] | outcome [3] | outcome [4] | outcome [5] | Potency [6] | outcome [7] | Potency [8] | Potency [9] | Potency [10]

OCCN1C[C@H](O)[C@@H](O)[C@H](O)[C@H]1CO
inactive: outcome [1] | Potency [2] | outcome [3] | outcome [4] | outcome [5] | Potency [6] | outcome [7] | Potency [8] | Potency [9] | Potency [10]
